Measurements reported in PubChem BioAssay AID1347056 (Sanford-Burnham Center for Chemical Genomics, 2019).
Several values for one entry are separate records, joined by “and”; a condition that tells them apart may be missing. Equal values may be shown once. About 3,600 (1%) of roughly 360,000 compounds were called active.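 How the source made its calls: active means compounds whose plate-normalised and pattern-corrected inhibition of the luciferase reporter signal at the single screening dose is 50% or more; inactive means the rest.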 For the sample, actives were picked, then their nearest neighbours and some compounds at random.

test: inhibitors of TROY-driven NF-kB signaling, primary screen, Q293 LMP1-TROYcd cells, NF-kB luciferase, uHTS (AID 1347056); settings: Q293 LMP1-TROYcd NF-kB luciferase reporter, 4 h; at 10 µM; active compounds read high

Row | Compound | inhibition
1 | NC(=NC(=O)c1ccccc1)N1CCOCC1 | -4.29% (inactive)
2 | N#CCSc1nc2c(c(=O)n1Cc1ccccc1)C1(CCCC1)Cc1ccccc1-2 | 3.7% (inactive)
3 | O=C(CN1C(=O)/C(=C\c2ccccc2F)SC1=S)Nc1nc2ccccc2s1 | 68.3% (active)
4 | Cc1ccc(SC(CC(=O)c2ccc(C(C)(C)C)cc2)C(=O)O)cc1 (stereo not drawn) | 14.6% (inactive)
5 | O=C(CN1CCOCC1)Nc1c(Cl)cc(Cl)cc1Cl | -5.43% (inactive)
6 | CCC(=NC1CC(C)(C)NC(C)(C)C1)C1=C(O)CC(C)(C)CC1=O | -0.72% (inactive)
7 | N#Cc1c(NC(=O)CCCl)sc2c1CCCCC2 | -37% (inactive)
8 | CCN1CCN(C(=O)CCN2C(=O)c3ccccc3C2=O)CC1 | 13.8% (inactive)
9 | CC(=O)Nc1cccc(C(=O)OCC(=O)c2ccc3c(c2)OCO3)c1 | 64.7% (active)
10 | CCC(C)(C)NC(=O)CN(Cc1cccs1)C(=O)CNS(=O)(=O)c1ccc(F)cc1 | -7.55% (inactive)
11 | COc1ccc(NC(=O)CCNC(=O)Cn2cnc3sc4c(c3c2=O)CCCC4)cc1OC | 11.8% (inactive)
12 | C[C@H]1CC[C@]2(O[C@@H](CCO)C[C@@H](O)[C@@H]2O)O1 | 80.2% (active)
13 | COc1ccc(-c2oc(/N=C/N3CCCC3)c(C#N)c2-c2ccc(OC)cc2)cc1 | -5.76% (inactive)
14 | CCO[C@@H]1OC(C(=O)N2CCOCC2)=C[C@H](C)[C@H]1CCCO | -7.92% (inactive)
15 | COC(=O)[C@]1(C)N[C@H](CN(C)C(=O)c2ccc(C(C)(C)C)cc2)[C@@H]2C(=O)N(C)C(=O)[C@@H]21 | -13.4% (inactive)
16 | Cc1ccccc1N1CCN(Cc2nc(Cc3ccccc3F)no2)CC1 | -8.4% (inactive)
17 | CC1(C)SC2C(NC(=O)COc3ccccc3)C(=O)N2C1C(=O)O (stereo not drawn) | -1.14% (inactive) and 4.62% (inactive)
18 | CC(C)c1cc(C(=O)O)on1 | -0.05% (inactive)
19 | C=CCn1c(C)cc(C2=NNC(=NCC)SC2)c1C | 88% (active)
20 | O=C(NC(=S)Nc1cc(C(F)(F)F)ccc1N1CCOCC1)c1ccc(-c2cccc(Cl)c2)o1 | -13.2% (inactive)

Row | Compound | inhibition
21 | N#Cc1c(-c2cccs2)nc(SCC(=O)c2ccc(Br)cc2)[nH]c1=O | 18.2% (inactive)
22 | COc1ccc(-c2nc(-c3ccccc3)no2)c(OC)c1 | 72.5% (active)
23 | O=C(NC(=S)Nc1ccccc1C(=O)O)c1ccc(-c2ccc(Br)cc2)o1 | 79.8% (active)
24 | CCn1c(SCc2cccc(C(=O)O)c2)nnc1-c1ccc(Cl)cc1 | 6.17% (inactive)
25 | COC(=O)C1=C(C(=O)OC)[C@@H]2N(C)c3ccccc3[C@@]23C[C@@H](C(=O)OC)N(C(=O)c2ccco2)C3=N1 | 7.75% (inactive)
26 | Cc1ccc(C)c(C(=O)COC(=O)Cn2[nH]c(=O)c3ccccc3c2=O)c1 | -0.89% (inactive)
27 | Cc1cccc(NC(=O)CSc2nc3[nH]ncc3c(=O)[nH]2)c1 | 80.2% (active)
28 | CC(=O)c1ccc(-c2cnc3c(NC=O)cc(-c4cccc(NS(C)(=O)=O)c4)cn23)cc1 | 22.6% (inactive)
29 | CC(NC(=O)c1ccc(S(=O)(=O)Nc2ccccc2)cc1)c1ccc(S(N)(=O)=O)cc1 (stereo not drawn) | 2.55% (inactive)
30 | Cc1cccc(C(=O)Nc2ccc3c(c2)C(=O)N(CC(C)C)C3=O)c1 | -12.3% (inactive)
31 | COC(=O)[C@@H]1C[C@H]2CC[C@H](O)C[C@H]2N1Cc1ccc(N2CCN(C)CC2)cc1 | 4.5% (inactive)
32 | O=C(Cn1cnc2ccccc2c1=O)Nc1cccc(S(=O)(=O)N2CCCCC2)c1 | 6.2% (inactive)
33 | Cc1cc(C(=O)CSc2nc(N)cc(=O)[nH]2)c(C)n1-c1cccc(F)c1 | -1.75% (inactive)
34 | CCC(Oc1ccccc1C)C(=O)Nc1ccc(S(=O)(=O)Nc2cc(C)on2)cc1 (stereo not drawn) | -0.38% (inactive)
35 | O=C1CCCN1C(=O)COc1ccc([N+](=O)[O-])cc1 | 9.48% (inactive)
36 | CCCS(=O)(=O)NC(=O)C1(C)CCN(C(=O)c2sccc2C)C1 (stereo not drawn) | -21% (inactive)
37 | COc1ccc2c(c1)C(SCC(=O)NCc1ccccc1)CC(C)(C)O2 (stereo not drawn) | -9.24% (inactive)
38 | COC(=O)Cc1cc(=O)oc2c(C)c(O)ccc12 | 11.1% (inactive)
39 | CCN1CCN(c2ccc(S(=O)(=O)N3CCCCC3)cc2NC(=O)Cc2c(Cl)cccc2Cl)CC1 | 4.53% (inactive)
40 | CC(NCC(=O)Nc1cc(Cl)cc(Cl)c1)c1ccccc1 (stereo not drawn) | 17.5% (inactive)

Row | Compound | inhibition
41 | Cc1nc(Nc2ccccc2F)c2nnn(Cc3ccccc3Cl)c2n1 | -1.4% (inactive)
42 | CC(=O)Nc1ccc(C(=O)CSc2nc3ccc(C)cc3[nH]2)cc1 | -46.4% (inactive)
43 | CC(=O)N1N=C(c2ccncc2)OC1(Cc1ccccc1)Cc1ccccc1 | 5.47% (inactive)
44 | CCCCn1c(N)c(N(CCC(C)C)C(=O)c2ccc(COc3ccccc3)o2)c(=O)[nH]c1=O | -19.5% (inactive)
45 | CCOC(=O)[C@]12CCC=C1N(CCC1=CCCCC1)C(=O)[C@H](CC(=O)NCc1ccc(C)o1)C2 | -3.05% (inactive)
46 | O=C(NCC(=O)N1CCN(c2ccccc2F)CC1)c1cccs1 | -32.6% (inactive)
47 | O=c1oc2ccccc2c(=O)c2ccccc12 | 4.31% (inactive)
48 | CCc1c(O)cc2n(c1=O)-c1ccccc1C2(C)C | 4.14% (inactive)
49 | CCn1c(Cc2ccc(OC)cc2)nnc1SCC(=O)Nc1ccc(N2CCOCC2)cc1 | 4.48% (inactive)
50 | COC(=O)c1cc(=O)n(-c2c(Cl)cc(C(F)(F)F)cc2Cl)[nH]1 | 6.27% (inactive)
51 | CCN(CC)C(=O)C1CCC(C)(C(=O)O)C1(C)C (stereo not drawn) | 7.66% (inactive)
52 | COc1ccc(-c2nn(-c3ccccc3)cc2CN2CCCO2)c(F)c1 | -17.1% (inactive)
53 | CC1COc2ccccc2N1C(=O)c1cccnc1Cl (stereo not drawn) | 8% (inactive)
54 | COc1ccccc1CNC(=O)CN1CCC(n2cnc3cc(F)ccc32)CC1 | 2.42% (inactive)
55 | CN1CCN(CCCNC(=O)c2ccc(/C=C3\Oc4ccccc4N(Cc4ccc(Cl)cc4)C3=O)cc2)CC1 | 80.6% (active)
56 | COc1ccc(CCNc2cc(N3CCN(C(=O)c4ccccc4OC)CC3)ccc2[N+](=O)[O-])cc1OC | 64% (active)
57 | COc1cc2c(cc1OC)CN(C(=O)c1cc(S(=O)(=O)N3CCCCC3)ccc1Cl)CC2 | -16.5% (inactive)
58 | COc1ccc(S(=O)(=O)N2C[C@H]3CON(C)[C@H]3C[C@H]2c2cccc(Br)c2)cc1 | 0.2% (inactive)
